TDP1 cell CPT: growth inhibition of DT40 Tdp1-/-;hTDP1 cells with camptothecin (screen for TDP1 inhibitors); chicken DT40 Tdp1-/-;hTDP1 cells + 20 nM CPT, ATP luminescence, 48 h; Potency, µM (series often up to 46.2 µM), hits mostly inhibitors; 12% of 420,000 active; AID 686979; note: nearly all actives have a fitted effect of over 55% in size
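Chicken DT40 Tdp1-/- cells complemented with human TDP1, 400 cells/well, exposed to compounds plus 20 nM camptothecin for at least 48 h at 37 C; viability read as ATP content by CellTiter-Glo luminescence.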
DT40 TDP1 no CPT: qHTS for Inhibitors of human tyrosyl-DNA phosphodiesterase 1 (TDP1): qHTS in cells in absence of CPT; DT40 Tdp1-/- hTDP1 cells, no CPT, ATP luminescence, 48 h; Potency, µM (doses to about 46.2 µM), most hits filed as inhibitors; 15% of 420,000 active; note: nearly all actives have a fitted effect of over 55% in size
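Chicken DT40 Tdp1-/- cells stably complemented with human TDP1 were seeded at 400 cells/well with DMSO in place of 20 nM camptothecin. After compound pinning, cells grew at least 48 hr at 37 °C; viability read by CellTiter-Glo luminescence.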
ClpP mod: qHTS Assay for Activators of ClpP | Potency, µM (highest dose often 57.5 µM) | AID 651965, 2013 | 1.9% of 340,000 active | purified B. subtilis ClpP, FRET peptide cleavage, 20 min | ATP-dependent Clp protease proteolytic subunit (Bacillus subtilis (strain 168)), P80244; active = well fitted falling curve with a large enough effect; inconclusive = small, poorly fitted or top-dose-only effect; inactive = no such curve, though single readings can be large or run the other way; note: the source files actives as falling curves though it sought activators and does not explain the sign; nearly all actives have a fitted effect of over 65% in size
Target sequence (P80244 whole entry, looked up): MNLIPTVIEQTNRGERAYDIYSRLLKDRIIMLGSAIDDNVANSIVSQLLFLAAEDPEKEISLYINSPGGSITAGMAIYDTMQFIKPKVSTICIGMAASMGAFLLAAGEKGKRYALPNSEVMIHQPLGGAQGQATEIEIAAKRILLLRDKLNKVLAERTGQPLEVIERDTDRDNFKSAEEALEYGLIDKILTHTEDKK
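FRET quenching reversal measured ClpP activation: 10 microg/mL B. subtilis ClpP at pH 8 with the FRET-FV decapeptide, read at 430 nm after 320 nm excitation. The 20-min minus 0-min signal was scaled between DMSO/no-enzyme wells and ADEP (5.8 microM final).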
TDP1 inh: TDP1 (human) enzyme inhibition. Q9NUW8. recombinant TDP1, AlphaScreen DNA substrate cleavage. Potency, µM (titrated, usually from 130 µM), actives largely listed as inhibitors. 0.28% of 350,000 active; note: nearly all actives have a fitted effect of over 40% in size
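Here, a 5' biotin and 3' phosphotyrosine-FITC DNA oligonucleotide reports Tdp1 activity: intact substrate bridges AlphaScreen beads, while cleavage leaves a 3' phosphate and drops signal. All incubations at room temperature.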
Hits are given with their value; . = inactive; ? = inconclusive; / = no result given; [ ] = remark or other dose. A selection: hits, their analogues and other compounds. The true share with any hit is near 17%. Unless noted, calls come from the whole dose curve; as a rule, active = well fitted curve in the direction sought with a large enough effect; inconclusive = small, poorly fitted or top-dose-only effect, or another doubt; inactive = no such curve, though single readings can be large; an effect the other way counts as inactive or inconclusive.

SMILES	TDP1 cell CPT	DT40 TDP1 no CPT	ClpP mod	TDP1 inh
C/C(=N/NC(=O)c1ccccn1)c1ccncc1	.	.	.	/
COc1ccc(NC(=O)Nc2nc(C(N)C3CCCCC3)cs2)cc1 (stereo not drawn)	?	?	.	/
COc1ccc(-c2oc3ccc(-c4cc(OC)c(OC)c(OC)c4)cc3c2-c2ccc(OC)nc2)cc1	14.6µM	11.6µM	.	/
CCCCC/C=C\C/C=C\C/C=C\C/C=C\CCCCCC(N)=O	/	/	/	.
COc1cc(/C=c2\sc3nc(-c4ccncc4)nn3c2=O)ccc1OC(C)=O	/	/	/	.
O=S(=O)(Nc1ccc(-c2ccc3nncn3n2)cc1)c1ccccc1Cl	?	.	.	/
O=C(NNC(=O)c1ccc(F)cc1)c1ccncc1	.	.	.	/
O=C(Nc1nc2ccccc2s1)C1CCCO1 (stereo not drawn)	.	.	.	.
Cc1ccc(NC(=O)CSc2ccc3nnc(CCNS(=O)(=O)c4ccccc4)n3n2)cc1Cl	16µM	?	.	.
COc1ccccc1OCCCCCc1c(C)n[nH]c1C	?	?	.	.
CC(=O)Nc1nc(-c2ccccc2)c(-c2ccccc2)s1	?	?	.	/
C[C@H](CO)N1C[C@H](C)[C@@H](CN(C)Cc2cccc3c2OCCCO3)OCc2cnnn2CCCC1=O	.	.	.	/
COCCn1c(SCC(=O)c2cc(C)n(C)c2C)nc2ccccc2c1=O	?	13µM	.	.
Cc1cccc(-n2nc([N+](=O)[O-])c(=NC3CCN(Cc4ccccc4)CC3)n2O)c1	8.2µM	11.6µM	.	.
O=C(Cc1ccccc1F)NNC(=O)c1ccncc1	.	.	.	.
COc1ccccc1S(=O)(=O)Nc1ccc2nc(C)sc2c1	2.6µM	21µM	.	.
O=C(CSc1nc(Cc2ccccc2)nc2ccccc12)c1ccc2c(c1)OCCO2	16µM	23µM	.	.
C=CCN1CCc2c(cc(O)c(O)c2Cl)C(c2cccc(C)c2)C1 (stereo not drawn)	/	/	/	.
CC(CC(=O)Nc1cccc(S(=O)(=O)N2CCCCC2)c1)c1ccccc1 (stereo not drawn)	?	?	.	.
N#CC1=C(N)Oc2cc(N)ccc2C1c1ccc(F)cc1 (stereo not drawn)	?	?	.	.
Cc1sc2nc(COC(=O)c3c(F)cccc3F)[nH]c(=O)c2c1C	.	?	/	.
COC(=O)/C=C1\S/C(=N\N=C\CC(=O)OC)NC1=O	3.7µM	5.2µM	/	/
O=C(COc1ccccc1Cl)N1CCN(c2ccc([N+](=O)[O-])c(N3CCOCC3)c2)CC1	?	16µM	.	.
CC(C)CNC(=O)c1ccc(C2SCC(=O)N2Cc2ccccc2)cc1 (stereo not drawn)	?	16.4µM	/	.
CC1CN(S(=O)(=O)c2cc(C(=O)N(C)Cc3cccs3)ccc2Cl)CC(C)O1 (stereo not drawn)	?	?	.	.
SMILES	TDP1 cell CPT	DT40 TDP1 no CPT	ClpP mod	TDP1 inh
Cc1ccccc1Nc1c(-c2cccc(N(C)C)c2)nc2ccc(Br)cn12	13µM	23µM	.	.
CC1(C)CC2(CC(c3ccccc3)c3ccc(O)cc3O2)NC(=S)N1 (stereo not drawn)	?	9.2µM	.	.
CN(C(=O)c1ccc(OC2CCN(Cc3ccccn3)CC2)cc1)C1CCCCC1	?	.	.	.
COc1ccc(CN(C)CC2CCCN(CCc3ccccc3C)C2)cc1O (stereo not drawn)	.	?	/	/
CC(C)(C)NC(=S)N/N=C/c1c(Cl)cccc1Cl	.	?	.	.
COc1ccc2c(c1)O[C@H](c1ccc3c(c1)OCO3)[C@@H](OC(=O)Nc1ccc(C)c(Br)c1)C2=O	/	/	/	.
C=CCc1c(C)[nH]c2c(OC)cccc2c1=S	13µM	18µM	/	.
COCCCN1C(=O)C(=O)/C(=C(/O)c2ccc3c(c2)OCCO3)C1c1ccc(C(=O)OC)cc1 (stereo not drawn)	.	.	32µM	.
COC(=O)c1cc2sc(Cl)cc2n1CC(=O)Nc1cc(C)cc(C)c1	21µM	?	.	.
Cc1noc(C)c1-c1ccc2ncnc(NCc3cccc(F)c3)c2c1	/	/	/	.
Cc1cccc(-n2c(C)n[nH]c2=S)c1C	.	.	.	/
OCCN1C2=NCCCN2c2ccccc21	.	.	/	.
CCOc1ccc(CN(C)CC(=O)Nc2ccc3c(c2)CCC3)cc1OC	?	16µM	/	.
FC(F)(F)c1ccccc1-c1ccc2ncnc(NCc3cccs3)c2c1	23.1µM	?	/	/
O=C(CC(c1ccccc1)c1cc(Br)ccc1O)NCc1ccco1 (stereo not drawn)	?	?	.	.
Cc1cc(OC2CCCCC2)nc(NCc2ccccc2)n1	.	.	/	.
O=C(CN1CCC(C(=O)c2ccc(Cl)cc2)CC1)NC1CCCC1	?	23µM	/	/
C=CC[C@@H]1C=C[C@@H](O/N=C\[C@@H](OC)[C@H](C)/C=C\CC(=O)OC)[C@@H](CO)O1	/	/	/	.[21 µM]
COc1cc2cc(C(c3nnnn3C3CCCC3)N(C)C3CCCCC3)c(=O)[nH]c2cc1OC (stereo not drawn)	16µM	25µM	?	.
Clc1cccc(/C(Cc2nc3ccccc3[nH]2)=N\Nc2ccccc2)c1	?	?	.	.
CCN1CCCC1CNC(=O)c1cnn(-c2nccc(-c3ccccc3OC)n2)c1-c1ccco1 (stereo not drawn)	?	7.3µM	/	/
CCOC(=O)c1ccc(NC(=S)N2CCSC2c2ccc(OC)cc2)cc1 (stereo not drawn)	.	?	.	.
CC(C)(C)C(=O)Nc1cc(S(=O)(=O)Nc2ccc(Cl)cc2)ccc1Cl	18µM	23µM	.	.
CN(C)CCCNc1nccc(N2CCN(C)CC2)n1	.	.	.	/
Cc1cccc(OCC(=O)NNC(=O)c2ccc([N+](=O)[O-])cc2)c1	.	.	.	.
SMILES	TDP1 cell CPT	DT40 TDP1 no CPT	ClpP mod	TDP1 inh
CCN(C(=O)c1cc2c(=O)oc3ccc(C)cc3c2s1)c1ccccc1F	?	21µM	.	.
Cc1cc(C)cc(OCC(=O)NCC2(N3CCOCC3)CCCCC2)c1	?	26µM	.	.
CCOC(=O)C1=C(C)N(c2ccc(OC)cc2)C(=O)/C1=C\c1ccc(O)c(OCC)c1	23µM	?	.	.
O=C1[C@H]2[C@@H](c3ccc(C(F)(F)F)cc3)N[C@]3(CCCN(CC4CCCCC4)C3=O)[C@H]2C(=O)N1Cc1ccccc1	23.1µM	23.1µM	.	/
S=C(N/N=C/c1ccc(Cl)c(Cl)c1)Nc1ccccc1Cl	23µM	?	.	.
Cc1ncc2c(c1CNS(=O)(=O)N(C)C)CCN(C(=O)c1ccc(F)cc1Cl)C2	.[9.04 µM]	.	/	/
COc1ccc(N2CCN(CCNC(=O)c3ccc4c(c3)[nH]c(=S)n3c5ccccc5nc43)CC2)cc1	4.6µM	2.1µM	.	.
Cc1cc(C)c2nc(NC(=O)c3ccc(OCC4CCCO4)cc3)sc2c1 (stereo not drawn)	?	21µM	?	.
Cn1cc(C2=C(c3cn(CCCSC(=N)N)c4ccccc34)C(=O)NC2=O)c2ccccc21	0.63µM	0.71µM	.	.
Cc1ccc([C@H]2C[C@H](n3cc(COC(=O)c4ccccc4)nn3)[C@@H](O)CN2C(=O)c2cccs2)cc1	.	.	.	/
CSc1ccc(CN2CCC2(C)C(=O)Nc2ccc3c(c2)OCO3)cc1 (stereo not drawn)	29µM	?	.	/
